The values that follow come from PubChem BioAssay (NCATS).

Results filed as inconclusive are left out. Entries that show only a call come without a potency. Calls of active or inactive are those of the source. Calls come from the whole dose curve; as a rule, active = well fitted cell-killing curve with a large enough effect; inconclusive = small, poorly fitted or top-dose-only effect, or effect the other way; inactive = no such curve, though single readings can be large or run the other way.
Potency is the fitted concentration of half-maximal effect.

The assay can be described thus: Quantitative High-Throughput drug screen in 47 multiple myeloma cell lines against the NCATS MIPE library collection: FR4_PLB cell viability assay (AID 1918924; note: nearly all actives have a fitted effect of over 35% in size). To be noted: FR4_PLB myeloma cells viability, CellTiter-Glo ATP, 48 h; series mostly up to 45.8 µM. The source says:
PI: Beverly A. Mock Ph.D.
Laboratory of Cancer Biology and Genetics,
Center for Cancer Research, National Cancer Institute,
National Institute of Health, Bethesda, Maryland
Drug resistance and disease progression are common in multiple myeloma (MM) patients, underscoring the need for new therapeutic combinations. […] We hypothesized that effective combinations would reduce MYC expression and enhance p16 activity. […] These preclinical data identify potentially useful drug combinations for evaluation in drug-resistant MM and reveal potential mechanisms of combined drug sensitivity.
Described herein is the primary MIPE qHTS used to cherrypick compounds. Validated compounds were then further tested for potential synergistic activiy.
[1] Peat TJ, Gaikwad SM, Dubois W, Gyabaah-Kessie N, Zhang S, Gorjifard S, Phyo Z, Andres M, Hughitt VK, Simpson RM, Miller MA, Girvin AT, Taylor A, Williams D, D'Antonio N, Zhang Y, Rajagopalan A, Flietner E, Wilson K, Zhang X, Shinn P, Klumpp-Thomas C, McKnight C, Itkin Z, Chen L, Kazandijian D, Zhang J, Michalowski AM, Simmons JK, Keats J, Thomas CJ, Mock BA. Drug combinations identified by high-throughput screening promote cell cycle transition and upregulate Smad pathways in myeloma. Cancer Lett. 2023 Aug 1;568:216284. doi: 10.1016/j.canlet.2023.216284. Epub 2023 Jun 24. PMID: 37356470; PMCID: PMC10408729.
SEQUENCE No. (e.g., 1, 2, 3, etc.); […] (e.g., Cells, Incubation, Reagent, etc.); VALUE and DESCRIPTION.
1; Cells; 5 uL; white, solid bottom 1536-well Greiner assay plate.
2; Compounds; 23 nL; Kalypsis pin tool (Wako USA) equipped with a 1536-well pin head to transfer to the assay plates.
3; Incubation; 48 hours; 37C incubation.
4; Reagent;5uL; CellTiter Glo (Promega).
5; Detector; 425V; Luminescence; Viewlux PerkinElmer.
NOTES (numbers refer to Sequence numbers above)
1. The cell-based screening methods employed in this study were like those previously published. Briefly, the corresponding myeloma cell lines were screened in 1,536-well plates with 500 cells, 5-uL per well for inhibition of cell viability (assessed by measuring ATP levels with CellTiterGlo).
2. NCATS MIPE 4.0 library of approved and investigational drugs were added using the Kalypsis pin tool. Wells treated with DMSO only for 100% viability and media only wells for 0% viability were used as controls.
3. The assay plates were covered and incubated for 48 hours in a 37C, 5% CO2 incubator with controlled humidity.
4. After 48 hours, CellTilter-GloTM luminescent substrate mix (Promega) reagent was added to the assay plate and plates we incubated for 5 min at room temperature.
5. Signal was measured as median relative luminescence units on a ViewLux (PerkinElmer) multiplate reader.
[1] Heske CM, Davis MI, Baumgart JT, Wilson K, Gormally MV, Chen L, Zhang X, Ceribelli M, Duveau DY, Guha R, Ferrer M, Arnaldez FI, Ji J, Tran HL, Zhang Y, Mendoza A, Helman LJ, Thomas CJ. Matrix Screen Identifies Synergistic Combination of PARP Inhibitors and Nicotinamide Phosphoribosyltransferase (NAMPT) Inhibitors in Ewing Sarcoma. Clin Cancer Res. 2017 Dec 1;23(23):7301-7311. doi: 10.1158/1078-0432.CCR-17-1121. Epub 2017 Sep 12. PMID: 28899971; PMCID: PMC6636827.
In the case of `O=C(O)C(=O)c1cn(Cc2ccccc2)c2ccc(-c3ccc(OC(F)(F)F)cc3)cc12`, the Potency entry is “inactive”.
To `NCC1(CC(=O)O)CCCCC1` belongs “inactive”.
To `Cn1c(CCCC(=O)O)nc2cc(N(CCCl)CCCl)ccc21` belongs 16.6 µM (active).
To `COc1ccc(C(CN(C)C)C2(O)CCCCC2)cc1` (stereo not given) belongs “inactive”; to `Fc1ccc(C(OCCN2CCN(CCCc3ccccc3)CC2)c2ccc(F)cc2)cc1`, 20.9 µM (active).
Turning to `CN(C)CCN(C)CCc1ccc(Cl)c(Cl)c1`, the Potency entry is “inactive”.
Turning to `Cn1cc(C2=C(c3cn(C4CCN(Cc5ccccn5)CC4)c4ccccc34)C(=O)NC2=O)c2ccccc21`, the Potency was 16.6 µM (active).
To `Cc1cc(SCc2sc(-c3ccc(C(F)(F)F)c(F)c3)nc2C)ccc1OCC(=O)O` belongs “inactive”; to `COC[C@@H](NC(C)=O)C(=O)NCc1ccccc1`, “inactive”.
To `CN1CCN(C(=O)O[C@H]2c3nccnc3C(=O)N2c2ccc(Cl)cn2)CC1` belongs “inactive”; to `C#CCN(C)[C@H](C)Cc1ccccc1`, “inactive”; to `C[C@@H]1O[C@@H](O[C@H]2C[C@@H](O)[C@]3(CO)[C@H]4[C@H](O)C[C@]5(C)[C@@H](C6=CC(=O)OC6)CC[C@]5(O)[C@@H]4CC[C@]3(O)C2)[C@H](O)[C@H](O)[C@H]1O`, 0.0093 µM (active).
To `O=C1CC[C@@]2(O)[C@H]3Cc4ccc(O)c5c4[C@@]2(CCN3CC2CC2)[C@H]1O5` belongs “inactive”; to `C[C@@H]1[C@@H](CC(C[C@H]2O[C@@H]3O[C@]4(C)CC[C@@H]5[C@H](C)CC[C@@H]([C@H]2C)[C@@]35OO4)C[S+](=O)([O-])c2ccc(COC(=O)N(C)C)cc2)O[C@@H]2O[C@]3(C)CC[C@H]4[C@H](C)CC[C@@H]1[C@@]24OO3` (stereo not given in full), 0.209 µM (active).
Regarding `CNCC(O)c1ccc(O)cc1` (stereo not given), the Potency result is “inactive”.
The entry for `O=c1[nH]c2ccccc2n1CCCN1CCC(n2c(=O)[nH]c3cc(Cl)ccc32)CC1` is “inactive”; for `CN(C)CCc1ccc(O)cc1` it is “inactive”; for `N[C@@H](Cc1ccc(N(CCCl)CCCl)cc1)C(=O)O` it is 20.9 µM (active).
To `C=C(C)[C@H]1Cc2c(ccc3c2O[C@@H]2COc4cc(OC)c(OC)cc4[C@@H]2C3=O)O1` belongs 0.935 µM (active); to `O=P1(NCCCl)OCCCN1CCCl` (stereo not given), 16.6 µM (active); to `COC[C@H]1OC(=O)c2coc3c2[C@@]1(C)C1=C(C3=O)C2CCC(=O)[C@@]2(C)C[C@H]1OC(C)=O` (stereo not given in full), 11.8 µM (active).
To `CNC(=O)c1ccc(N2C(=S)N(c3ccc(C#N)c(C(F)(F)F)c3)C(=O)C23CCC3)cc1F` belongs “inactive”; to `COC1(CS(=O)c2ccccc2)CCN(CCc2c[nH]c3ccc(F)cc23)CC1` (stereo not given), “inactive”; to `CC1=C2C[C@@H]3[C@@H](CC=C4C[C@@H](O)CC[C@@]43C)[C@@H]2CC[C@]12O[C@H]1C[C@H](C)CN[C@H]1[C@H]2C`, 10.5 µM (active).
Consider `Cc1sc2c(c1C)C(c1ccc(Cl)cc1)=N[C@@H](CC(=O)OC(C)(C)C)c1nnc(C)n1-2`, for which the Potency was 0.332 µM (active).
